Test results: PubChem BioAssay (EPA / NIEHS)
Records with an inconclusive call do not appear. Calls of active or inactive are those of the source. Rule for the calls, unless noted: active = hit-call score of the fitted dose curve at least 0.9, where 1 is the maximum; inactive = score below 0.9.

Key:
[1] = read-out: Collagen I, COL1A1 (gene 1277); experiment: BSK_MyoF_CollagenI: BioMAP Diversity Plus: MyoF Assay for Collagen I Biomarker Activity (AID 2284238); conditions: primary human lung fibroblasts
Procedure, shortened: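 Lung fibroblasts (human primary) dosed, 24 h; Collagen I by ELISA; positive-direction fit vs DMSO control. Parallel SRB total-protein staining (0.1% SRB, 10% TCA fixation, 560 nm) flags overt cytotoxicity.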

[2] = read-out: Collagen III, COL3A1 (gene 1281); experiment: BSK_MyoF_CollagenIII: BioMAP Diversity Plus: MyoF Assay for Collagen III Biomarker Activity (AID 2284239); conditions: primary human lung fibroblasts
Procedure, shortened: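 ELISA read-out of collagen III from human lung fibroblasts after 24 h of chemical treatment. The DMSO control served as negative control and baseline, with values fitted in the positive direction.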

[3] = read-out: Interleukin 17F (IL17F), IL17F (gene 112744); experiment: BSK_BT_xIL17F: BioMAP Diversity Plus: BT Assay for Interleukin 17F (IL17F) Biomarker Activity (AID 2284243); conditions: primary human B cells with PBMC
Procedure, shortened: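 Compound was added to co-cultures of human B cells and PBMC. After 24 hours, IL-17F released into the medium was measured with LumineX xMAP technology. Responses were then fitted upward relative to DMSO.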

[4] = read-out: Actin alpha 1 (ACTA1), ACTA1 (gene 58); experiment: BSK_MyoF_ACTA1: BioMAP Diversity Plus: MyoF Assay for Actin alpha 1 (ACTA1) Biomarker Activity (AID 2284244); conditions: primary human lung fibroblasts
Procedure, shortened: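 MyoF fibroblast system (human lung); a-SMA quantified via ELISA at 24 h; DMSO-normalised, gain-of-signal endpoint.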

[5] = read-out: Interleukin 2 (IL2), IL2 (gene 3558); experiment: BSK_BT_xIL2: BioMAP Diversity Plus: BT Assay for Interleukin 2 (IL2) Biomarker Activity (AID 2284245); conditions: primary human B cells with PBMC
Procedure, shortened: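 Co-cultures of primary human B cells and PBMC are treated with chemical and sampled at 24 h. IL-2 secretion is quantified by Luminex xMAP, with DMSO-treated wells as baseline.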

[6] = read-out: Basic fibroblast growth factor (bFGF), FGF2 (gene 2247); experiment: BSK_MyoF_bFGF: BioMAP Diversity Plus: MyoF Assay for Basic fibroblast growth factor (bFGF) Biomarker Activity (AID 2284246); conditions: primary human lung fibroblasts
Procedure, shortened: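 Fibroblasts from human lung, 24 h dosing. bFGF by ELISA; gain of signal over DMSO.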

[7] = read-out: Collagen IV, COL4A1 (gene 1282); experiment: BSK_MyoF_CollagenIV: BioMAP Diversity Plus: MyoF Assay for Collagen IV Biomarker Activity (AID 2284247); conditions: primary human lung fibroblasts
Procedure, shortened: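 Lung fibroblasts (human primary) treated with chemicals were assayed after 24 h for Collagen IV using an ELISA, with DMSO serving as negative control and baseline for a positive-direction fit.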

[8] = read-out: Plasminogen activator inhibitor-1 (PAI1), SERPINE1 (gene 5054); experiment: BSK_MyoF_PAI1: BioMAP Diversity Plus: MyoF Assay for Plasminogen activator inhibitor-1 (PAI1) Biomarker Activity (AID 2284256); conditions: primary human lung fibroblasts;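 for outcome: PAI-1 protein level measured by ELISA in fibroblast cultures; PAI-1 read 24 h after compound addition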
Procedure, shortened: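 Primary human lung fibroblasts are dosed and incubated 24 h. PAI-1 is then measured by ELISA, while parallel cultures undergo SRB staining for overt cytotoxicity. Increases over DMSO define activity.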

[9] = read-out: Interleukin-8 (IL8), CXCL8 (gene 3576); experiment: BSK_MyoF_IL8: BioMAP Diversity Plus: MyoF Assay for Interleukin-8 (IL8) Biomarker Activity (AID 2284261); conditions: primary human lung fibroblasts
Procedure, shortened: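 IL-8 levels were measured by ELISA in human lung fibroblasts harvested 24 h after compound addition. Responses were analysed as gain of signal over the DMSO baseline.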

[10] = read-out: Decorin, DCN (gene 1634); experiment: BSK_MyoF_Decorin: BioMAP Diversity Plus: MyoF Assay for Decorin Biomarker Activity (AID 2284265); conditions: primary human lung fibroblasts
Procedure, shortened: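 Compound is added to lung fibroblast cultures; cells incubate 24 h; decorin is then measured by ELISA; the response is analysed upward against DMSO controls.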

[11] = BSK_MyoF_SRB: Viability Assessment in the BioMAP Diversity Plus: MyoF Assay (AID 2284267); conditions: primary human lung fibroblasts;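 note: total protein by SRB absorbance in parallel cultures as cytotoxicity measure; cells assessed 24 h after compound addition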
Procedure, shortened: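 In this viability endpoint, fibroblasts from human lung are treated for 24 h, TCA-fixed, SRB-stained (0.1%) and read at 560 nm. Gain of signal relative to DMSO defines activity.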

[12] = read-out: Matrix Metallopeptidase 1 (MMP1), MMP1 (gene 4312); experiment: BSK_MyoF_MMP1: BioMAP Diversity Plus: MyoF Assay for Matrix Metallopeptidase 1 (MMP1) Biomarker Activity (AID 2284268); conditions: primary human lung fibroblasts
Procedure, shortened: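 Lung fibroblast cultures were dosed with test chemicals and, after 24 h, MMP1 levels were measured by ELISA; responses were referenced to DMSO and analysed for increases.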

[13] = read-out: TIMP metallopeptidase inhibitor 1 (TIMP1), TIMP1 (gene 7076); experiment: BSK_MyoF_TIMP1: BioMAP Diversity Plus: MyoF Assay for TIMP metallopeptidase inhibitor 1 (TIMP1) Biomarker Activity (AID 2284269); conditions: primary human lung fibroblasts
Procedure, shortened: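 ELISA read-out of TIMP-1 from primary human lung fibroblast cultures 24 h after compound dosing; gain of signal relative to DMSO vehicle baseline defines activity.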

[14] = CCTE_Mundy_HCI_Cortical_NOG_NeuronCount: CCTE's Neurite Outgrowth Assay in rat cortical cells for Neuron Count, Mundy Lab (AID 2284236; active = hit-call score of the fitted dose curve at least 0.9, where 1 is the maximum;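 note: neurons counted by imaging betaIII-tubulin and Hoechst stained cortical cells; cells exposed to compound for about 48 hours before fixation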)
Procedure, shortened: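 Read-out: neuron number by high-content imaging of betaIII-tubulin (Alexa Fluor-488) and Hoechst-labelled rat primary cortical cells.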

[15] = CCTE_Mundy_HCI_Cortical_NOG_BPCount: CCTE's Neurite Outgrowth Assay in rat cortical cells for Branch Point Count, Mundy Lab (AID 2284237);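 for AC50: branch points counted about two days after chemical exposure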
Procedure, shortened: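 Measured 50.33 h after dosing, this morphology endpoint uses rat primary cortical cultures labelled for betaIII-tubulin. Branch points are quantified by high-content imaging, with DMSO as negative control and baseline.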

[16] = CCTE_Mundy_HCI_hNP1_Casp3_7: CCTE's Caspase-Glo 3/7 Assay in human neuroprogenitor cells for Apoptosis, Mundy Lab (AID 2284240)
Procedure, shortened: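 Apoptosis is scored by activated caspase-3/7 luminescence in WA09-derived neural progenitor cells, measured 26.5 h after chemical dosing. Values represent gain of signal relative to DMSO vehicle.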

[17] = CCTE_Mundy_HCI_Cortical_Synap_Neur_Matur_NeuronCount: CCTE's Synaptogenesis and Neurite Maturation Assay in rat cortical cells for Neuron Count, Mundy Lab (AID 2284242; active = hit-call score of the fitted dose curve at least 0.9, where 1 is the maximum;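 for AC50: hits reduce neuron count versus DMSO baseline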)
Procedure, shortened: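 Measured at DIV 12: fluorescently labelled neurons (Hoechst nuclei, MAP2) in rat primary cortical cultures, counted by high-content imaging. AraC suppressed glia from DIV 5; DMSO served as negative control.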

[18] = IUF_NPC2c_oligodendrocyte_migration_120hr: Leibniz Research Institute for Environmental Medicine (IUF) 120-hour Neural Progenitor Cell Migration Assay for Oligodendrocyte Migration (NPC2c) (AID 2284297)
Procedure, shortened: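 Read-out is the mean distance of O4-positive oligodendrocytes from the sphere core edge at 120 h, normalized to radial glia migration and fitted in the gain direction against DMSO. Spheres of primary human neural progenitors differentiated on laminin under continuous compound exposure.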

[19] = IUF_NPC2a_radial_glia_migration_120hr: Leibniz Research Institute for Environmental Medicine (IUF) 120-hour Neural Progenitor Cell Migration Assay for Radial Glia Migration (NPC2a) (AID 2284298)
Procedure, shortened: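 Readout: distance in um from sphere core edge to migration-area edge, derived from Hoechst nuclei density with a threshold-defined polynomial boundary. Spheres: hNPC, GW 16-19, 0.3 mm, on PDL/laminin; exposure 5 days; DMSO is baseline.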

[20] = CCTE_Mundy_HCI_hNP1_CellTiter: CCTE's Cell Titer-Glo 2 Assay in human neuroprogenitor cells for Viability, Mundy Lab (AID 2284241; active = hit-call score of the fitted dose curve at least 0.9, where 1 is the maximum)
Procedure, shortened: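 Human neural progenitor cells (hNP1, WA09-derived) were plated on poly-L-ornithine/laminin and grown 40 to 44 hours at 37 °C, 5% CO2 before chemical addition. Twenty-four hours later, ATP was measured by CellTiter-Glo luminescence; loss of signal versus DMSO indicates reduced viability.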

N#CSCSc1nc2ccccc2s1
AC50 [1]: 5.73 µM (active)
AC50 [2]: 5.71 µM (active)
AC50 [3]: 4.93 µM (active)
AC50 [4]: 4.21 µM (active)
AC50 [5]: 5.16 µM (active)
AC50 [6]: 10.6 µM (active)
AC50 [7]: 6.4 µM (active)
AC50 [8]: 7.79 µM (active)
AC50 [9]: 11.2 µM (active)
AC50 [10]: 5.27 µM (active)
AC50 [11]: 5.55 µM (active)
AC50 [12]: 3.63 µM (active)
AC50 [13]: 11.4 µM (active)

Cc1nn(C)c(Oc2ccccc2)c1C=NOCc1ccc(C(=O)OC(C)(C)C)cc1
AC50 [14]: 0.327 µM (active)
AC50 [15]: 0.014 µM (active)
AC50 [16]: 8.5 µM (active)
AC50 [17]: 0.00225 µM (active)
AC50 [18]: 12.5 µM (active)
AC50 [19]: 5.23 µM (active)

CC(C)(c1ccc(O)cc1)c1ccc(O)cc1
outcome [14]: inactive
outcome [17]: inactive
outcome [18]: inactive
outcome [19]: inactive

CCN(CC)C(=O)c1cccc(C)c1
outcome [14]: inactive
outcome [15]: inactive
outcome [16]: inactive
outcome [20]: inactive
outcome [17]: inactive
outcome [18]: inactive
outcome [19]: inactive

CC1(C)C(C=C(Cl)Cl)C1C(=O)OCc1cccc(Oc2ccccc2)c1 (stereo unspecified)
AC50 [14]: 78.4 µM (active)
AC50 [15]: 84.5 µM (active)
outcome [16]: inactive
outcome [20]: inactive
AC50 [17]: 5.69 µM (active)

C#CCOC(=O)[C@@H](C)Oc1ccc(Oc2ncc(Cl)cc2F)cc1
outcome [14]: inactive
outcome [15]: inactive
outcome [16]: inactive
outcome [20]: inactive
outcome [17]: inactive
outcome [18]: inactive
outcome [19]: inactive

S=C([S-])NCCNC(=S)[S-].[Mn+2]
outcome [16]: inactive
outcome [17]: inactive
outcome [18]: inactive
outcome [19]: inactive

CCCN(CCC)C(=O)SCC
outcome [16]: inactive
outcome [20]: inactive
outcome [18]: inactive
outcome [19]: inactive

COCCO
outcome [1]: inactive
outcome [2]: inactive
outcome [3]: inactive
outcome [4]: inactive
outcome [5]: inactive
outcome [6]: inactive
outcome [7]: inactive
outcome [8]: inactive
outcome [9]: inactive
outcome [10]: inactive
outcome [11]: inactive
outcome [12]: inactive
outcome [13]: inactive

O=C(O)c1ccccc1
outcome [14]: inactive
outcome [15]: inactive
outcome [16]: inactive
outcome [20]: inactive
outcome [18]: inactive
outcome [19]: inactive

S=C(S)NCCNC(=S)S.[Mn+2].[S-]C([S-])=NCCN=C([S-])[S-].[Zn+2]
outcome [15]: inactive
outcome [16]: inactive
outcome [18]: inactive
outcome [19]: inactive

CCC(C)OC(=O)N1CCCCC1CCO (stereo unspecified)
outcome [1]: inactive
outcome [2]: inactive
outcome [3]: inactive
outcome [4]: inactive
outcome [5]: inactive
outcome [6]: inactive
outcome [7]: inactive
outcome [8]: inactive
outcome [9]: inactive
outcome [10]: inactive
outcome [11]: inactive
outcome [12]: inactive
outcome [13]: inactive

CSC(=O)c1cccc2nnsc12
outcome [15]: inactive
outcome [16]: inactive
outcome [20]: inactive
outcome [18]: inactive
outcome [19]: inactive
